For 22 targets, log2 fold change results are on record in the supplement of paper PMC10849652.

About 8,800 targets were measured; listed, in parts, are those with a hit and a random draw of the rest. About 0.5% of all pairs of compound and target were hits. Unmarked numbers belong to inactive results.

Chain of UniProt Q9BW66 (Q9BW66 whole entry, looked up): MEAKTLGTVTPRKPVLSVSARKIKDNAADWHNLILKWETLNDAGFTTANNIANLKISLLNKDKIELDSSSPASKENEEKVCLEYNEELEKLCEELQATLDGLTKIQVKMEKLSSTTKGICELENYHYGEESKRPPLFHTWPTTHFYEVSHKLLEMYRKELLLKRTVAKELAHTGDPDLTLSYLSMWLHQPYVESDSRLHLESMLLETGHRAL
Chain of UniProt Q9NPI6 (Q9NPI6 whole entry, looked up): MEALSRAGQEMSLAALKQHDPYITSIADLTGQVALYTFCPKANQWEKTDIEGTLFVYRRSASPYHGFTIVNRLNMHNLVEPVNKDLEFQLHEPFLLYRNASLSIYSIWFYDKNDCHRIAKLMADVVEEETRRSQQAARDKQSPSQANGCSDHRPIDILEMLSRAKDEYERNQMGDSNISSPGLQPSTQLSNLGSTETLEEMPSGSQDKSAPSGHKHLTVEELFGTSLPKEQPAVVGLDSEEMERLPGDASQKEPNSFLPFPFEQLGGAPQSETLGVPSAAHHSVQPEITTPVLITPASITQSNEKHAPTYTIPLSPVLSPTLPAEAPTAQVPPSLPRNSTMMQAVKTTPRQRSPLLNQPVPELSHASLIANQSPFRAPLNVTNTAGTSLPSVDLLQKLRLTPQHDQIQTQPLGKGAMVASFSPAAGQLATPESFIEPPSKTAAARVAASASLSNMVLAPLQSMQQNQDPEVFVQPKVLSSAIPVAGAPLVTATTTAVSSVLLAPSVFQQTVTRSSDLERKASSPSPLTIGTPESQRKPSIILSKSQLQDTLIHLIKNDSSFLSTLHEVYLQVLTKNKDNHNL
Chain of UniProt Q7Z401 (Q7Z401 whole entry, looked up): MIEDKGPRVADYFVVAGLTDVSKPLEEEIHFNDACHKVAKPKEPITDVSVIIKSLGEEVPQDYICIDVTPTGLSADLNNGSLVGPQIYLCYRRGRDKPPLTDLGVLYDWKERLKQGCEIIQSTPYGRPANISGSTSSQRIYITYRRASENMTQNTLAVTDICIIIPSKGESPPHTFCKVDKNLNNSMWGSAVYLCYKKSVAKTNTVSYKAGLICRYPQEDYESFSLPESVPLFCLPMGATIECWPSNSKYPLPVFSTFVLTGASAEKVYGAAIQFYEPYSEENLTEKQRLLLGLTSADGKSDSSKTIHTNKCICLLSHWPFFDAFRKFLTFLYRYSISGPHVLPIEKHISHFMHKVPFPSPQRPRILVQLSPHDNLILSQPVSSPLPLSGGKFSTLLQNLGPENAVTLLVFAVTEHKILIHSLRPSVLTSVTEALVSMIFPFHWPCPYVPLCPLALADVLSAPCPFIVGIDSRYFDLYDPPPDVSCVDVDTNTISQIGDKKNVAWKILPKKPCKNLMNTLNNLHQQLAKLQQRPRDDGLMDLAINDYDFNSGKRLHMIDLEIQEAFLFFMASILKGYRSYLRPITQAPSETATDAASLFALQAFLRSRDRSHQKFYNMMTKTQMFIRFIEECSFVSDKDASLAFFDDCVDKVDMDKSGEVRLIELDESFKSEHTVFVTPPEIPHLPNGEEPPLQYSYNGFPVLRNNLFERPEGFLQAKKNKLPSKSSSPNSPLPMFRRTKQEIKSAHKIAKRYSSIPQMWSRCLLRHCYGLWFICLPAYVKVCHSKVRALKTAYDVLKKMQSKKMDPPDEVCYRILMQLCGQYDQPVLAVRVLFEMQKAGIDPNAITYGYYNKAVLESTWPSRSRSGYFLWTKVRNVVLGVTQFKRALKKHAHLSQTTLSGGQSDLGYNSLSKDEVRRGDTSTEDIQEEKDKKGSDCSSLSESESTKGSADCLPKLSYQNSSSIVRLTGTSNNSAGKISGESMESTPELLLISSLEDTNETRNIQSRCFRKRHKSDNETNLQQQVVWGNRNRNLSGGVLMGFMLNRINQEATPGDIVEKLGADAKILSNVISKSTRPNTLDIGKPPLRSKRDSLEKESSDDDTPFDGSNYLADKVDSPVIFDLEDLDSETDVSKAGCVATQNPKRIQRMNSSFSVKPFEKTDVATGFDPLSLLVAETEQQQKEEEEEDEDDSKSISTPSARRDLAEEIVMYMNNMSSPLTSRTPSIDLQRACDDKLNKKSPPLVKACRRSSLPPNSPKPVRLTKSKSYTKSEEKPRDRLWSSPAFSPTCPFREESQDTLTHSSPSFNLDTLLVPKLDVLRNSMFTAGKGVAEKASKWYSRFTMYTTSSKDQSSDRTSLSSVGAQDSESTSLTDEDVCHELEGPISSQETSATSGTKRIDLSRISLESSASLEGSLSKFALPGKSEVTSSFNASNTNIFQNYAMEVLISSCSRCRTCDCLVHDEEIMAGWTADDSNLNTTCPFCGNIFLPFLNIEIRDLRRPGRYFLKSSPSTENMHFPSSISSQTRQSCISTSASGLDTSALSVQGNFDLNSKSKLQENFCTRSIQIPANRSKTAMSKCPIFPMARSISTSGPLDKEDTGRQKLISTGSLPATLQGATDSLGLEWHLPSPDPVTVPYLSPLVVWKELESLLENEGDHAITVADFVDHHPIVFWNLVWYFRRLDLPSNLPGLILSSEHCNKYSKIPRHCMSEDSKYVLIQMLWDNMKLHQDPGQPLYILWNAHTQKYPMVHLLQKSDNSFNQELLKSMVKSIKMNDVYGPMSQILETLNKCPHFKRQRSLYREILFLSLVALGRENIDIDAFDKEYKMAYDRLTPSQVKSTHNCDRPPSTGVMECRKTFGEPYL
Chain of UniProt Q8NF50 (Q8NF50 whole entry, looked up): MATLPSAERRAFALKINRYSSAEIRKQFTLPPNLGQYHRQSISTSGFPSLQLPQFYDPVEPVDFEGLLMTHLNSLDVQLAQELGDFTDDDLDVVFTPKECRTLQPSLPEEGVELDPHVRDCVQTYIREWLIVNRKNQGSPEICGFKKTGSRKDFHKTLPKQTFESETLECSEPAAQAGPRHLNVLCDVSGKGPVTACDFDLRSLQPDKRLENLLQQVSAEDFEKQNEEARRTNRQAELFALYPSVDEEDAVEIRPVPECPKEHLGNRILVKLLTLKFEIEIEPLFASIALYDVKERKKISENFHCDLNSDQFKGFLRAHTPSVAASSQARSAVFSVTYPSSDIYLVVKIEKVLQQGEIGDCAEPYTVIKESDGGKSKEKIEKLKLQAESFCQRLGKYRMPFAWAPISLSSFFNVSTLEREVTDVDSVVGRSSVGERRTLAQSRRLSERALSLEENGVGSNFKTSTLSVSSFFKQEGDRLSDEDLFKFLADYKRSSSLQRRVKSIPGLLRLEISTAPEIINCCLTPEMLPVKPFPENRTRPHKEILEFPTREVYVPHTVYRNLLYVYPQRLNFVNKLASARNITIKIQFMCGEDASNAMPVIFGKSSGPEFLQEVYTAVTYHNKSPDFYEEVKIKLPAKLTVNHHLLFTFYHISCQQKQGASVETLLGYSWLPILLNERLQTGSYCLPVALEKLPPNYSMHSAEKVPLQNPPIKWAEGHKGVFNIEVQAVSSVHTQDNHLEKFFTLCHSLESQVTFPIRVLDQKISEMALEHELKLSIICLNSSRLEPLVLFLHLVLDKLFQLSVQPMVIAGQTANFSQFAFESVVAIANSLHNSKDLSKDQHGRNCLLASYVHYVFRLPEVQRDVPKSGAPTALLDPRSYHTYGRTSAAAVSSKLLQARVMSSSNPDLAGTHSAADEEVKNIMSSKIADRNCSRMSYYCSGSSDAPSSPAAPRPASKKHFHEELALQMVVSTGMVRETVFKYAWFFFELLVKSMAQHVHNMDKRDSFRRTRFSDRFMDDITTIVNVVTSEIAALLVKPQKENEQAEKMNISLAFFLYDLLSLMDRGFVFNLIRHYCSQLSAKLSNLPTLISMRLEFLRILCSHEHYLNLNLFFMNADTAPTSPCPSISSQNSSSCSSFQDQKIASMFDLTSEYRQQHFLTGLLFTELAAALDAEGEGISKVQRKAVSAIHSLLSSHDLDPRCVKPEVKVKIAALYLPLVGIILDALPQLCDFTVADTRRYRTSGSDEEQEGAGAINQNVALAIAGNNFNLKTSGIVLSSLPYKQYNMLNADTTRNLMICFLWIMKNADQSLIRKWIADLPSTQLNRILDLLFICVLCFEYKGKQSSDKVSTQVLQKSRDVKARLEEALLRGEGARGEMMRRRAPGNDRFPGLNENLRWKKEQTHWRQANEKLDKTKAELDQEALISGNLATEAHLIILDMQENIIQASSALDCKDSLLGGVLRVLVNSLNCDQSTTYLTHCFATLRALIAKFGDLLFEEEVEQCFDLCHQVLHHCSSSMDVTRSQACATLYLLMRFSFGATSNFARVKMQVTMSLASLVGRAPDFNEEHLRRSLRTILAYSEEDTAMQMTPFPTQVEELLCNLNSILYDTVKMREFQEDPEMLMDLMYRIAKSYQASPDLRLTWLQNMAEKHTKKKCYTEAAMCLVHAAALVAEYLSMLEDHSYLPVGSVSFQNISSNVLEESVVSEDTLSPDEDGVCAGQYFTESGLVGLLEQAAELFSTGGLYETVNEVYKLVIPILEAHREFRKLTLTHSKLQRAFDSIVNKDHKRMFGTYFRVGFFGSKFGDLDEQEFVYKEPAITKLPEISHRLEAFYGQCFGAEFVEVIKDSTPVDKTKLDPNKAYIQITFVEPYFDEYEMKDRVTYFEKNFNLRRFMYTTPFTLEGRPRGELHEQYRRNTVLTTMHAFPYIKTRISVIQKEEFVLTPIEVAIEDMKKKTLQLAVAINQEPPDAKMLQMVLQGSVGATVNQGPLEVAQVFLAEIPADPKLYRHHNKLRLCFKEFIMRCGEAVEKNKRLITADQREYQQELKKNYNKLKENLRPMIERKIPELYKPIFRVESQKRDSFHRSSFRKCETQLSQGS
Chain of UniProt Q14019 (Q14019 whole entry, looked up): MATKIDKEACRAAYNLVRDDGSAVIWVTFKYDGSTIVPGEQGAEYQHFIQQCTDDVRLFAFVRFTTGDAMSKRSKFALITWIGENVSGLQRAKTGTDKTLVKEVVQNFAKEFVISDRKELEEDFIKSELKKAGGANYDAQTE
Chain of UniProt Q99766 (Q99766 whole entry, looked up): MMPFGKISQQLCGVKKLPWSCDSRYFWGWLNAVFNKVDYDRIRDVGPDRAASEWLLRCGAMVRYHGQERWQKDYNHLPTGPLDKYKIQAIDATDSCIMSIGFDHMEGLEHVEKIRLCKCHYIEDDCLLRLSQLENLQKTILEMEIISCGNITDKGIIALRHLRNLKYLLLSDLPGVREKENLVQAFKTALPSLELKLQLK

Compound in the first assay: C1=CC=C(C=C1)[C@H](COC2=CC3=C(C=C2)NC(=O)N3)NC(=O)C4=CC=CN(C4=O)CC5=CC(=C(C=C5)F)F
In words: log2 fold change, soluble protein after heating vs DMSO (PISA); higher = thermal stabilisation; K562 lysate, 10 uM; active = over 0.2 and 3.5 SD of the protein, either way, in both replicates (recomputed). A digest of the protocol: (§1)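 K562 pellets were dounce-homogenised in PBS pH 7.4 containing 1 mM MgCl2, and the crude extract, at 1 mg/mL protein, was exposed to 10 μM compound for 30 min. Aliquots were heated for 3 min across 48°C-58°C, pooled, brought to 0.5% NP-40 at 4°C and spun at 21,000xg for 90 min, with the supernatant taken as soluble protein. TMTpro 16plex LC-MS/MS with equalised channel sums quantified that protein. Values are log-two fold changes in thermal stability relative to solvent controls, taken from duplicates.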
In the case of CSAD isoform 3 (UniProt Q9Y600), the log2 fold change was -0.081.

As for COTL1 (UniProt Q14019), the log2 fold change is -0.018.

On to CNIH4 (UniProt Q9P003), for which the log2 fold change was -0.355.

In the case of DAZAP1 (UniProt Q96EP5), the log2 fold change is 0.011.

Regarding CLIC2 (UniProt O15247), the log2 fold change was -0.022.

Consider DLGAP5 (UniProt Q15398), for which the log2 fold change is 0.029.

Consider COG7 (UniProt P83436), for which the log2 fold change is -0.026.

For COG5 isoform 2 (UniProt Q9UP83), the log2 fold change was 0.034.

As to COL6A5 (UniProt A8TX70), the log2 fold change is 0.025.

For DES (UniProt P17661), the log2 fold change is 0.

Consider DCP2 (UniProt Q8IU60), for which the log2 fold change was 0.006.

Compound in another assay: CC1=C(SC2=C1C(=N[C@H](C3=NN=C(N32)C)CC(=O)N)C4=CC=C(C=C4)Cl)C
The assay is described as above. In a few lines:
as §1
As for DMAC2L (UniProt Q99766), the log2 fold change is -0.048.

In the case of CXCL14 (UniProt O95715), the log2 fold change was -0.088.

For the target CMBL (UniProt Q96DG6), the log2 fold change is -0.011.

On to DOCK8 (UniProt Q8NF50), for which the log2 fold change is -0.004.

On to DPY19L3 (UniProt Q6ZPD9), for which the log2 fold change was -0.131.

As for DCP1A (UniProt Q9NPI6), the log2 fold change was -0.031.

For the target CORO7 isoform 3 (UniProt P57737), the log2 fold change is -0.006.

Turning to CINP isoform 3 (UniProt Q9BW66), the log2 fold change is -0.042.

As to DENND4A isoform 2 (UniProt Q7Z401), the log2 fold change was 0.028.

On to CXorf38 (UniProt Q8TB03), for which the log2 fold change was 0.007.

With DDX54 isoform 2 (UniProt Q8TDD1), the log2 fold change is 0.041.
